# In PubChem BioAssay (NCI):
# This is part of a sample that, as a whole, favours compounds with a hit. Of some 83,000 tested, about 20% had one in any assay.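 Values shown are percent growth following 48 h exposure of cells in 96-well plates to a single concentration of compound; below 10 was considered active.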 Unmarked numbers belong to inactive results. The source made the active and inactive calls.
# Test system: MDA-MB-468 breast
# Assay: NCI-60 one-dose screen, 48 h (100 = growth as untreated, 0 = no growth, -100 = all killed)
# Conditions: 10 µM unless noted
row,SMILES,growth
1,C#CCn1cc(C=C2C(=O)NC(=S)NC2=O)c2cc(Cl)ccc21,32.5%
2,CCN1CCN(C(=O)[C@@]2(C)CC[C@]3(C)CC[C@]4(C)C(=CC(=O)[C@@H]5[C@@]6(C)CC[C@H](OCCC#N)C(C)(C)[C@@H]6CC[C@]54C)[C@@H]3C2)CC1,90.9%
3,COc1ccc(-n2nc3c(c2-c2ccc(OC)c(OC)c2)-c2oncc2CC3)cc1,90.1%
4,Cc1ccc(-n2c(-c3cc4c([nH]c5ccccc54)c(-c4cccc(O)c4)n3)n[nH]c2=S)cc1,-32.3% (active)
5,O=C(NO)c1ccc(Cn2c(=O)n(CCc3ccccc3)c(=O)c3ccccc32)cc1,40.9%
6,Cn1ccnc1C(=O)/C=C/c1ccc(CC(=O)Nc2ccccc2)cc1,-12.9% (active)
7,Cn1/c(=N/NC(N)=S)ccc2ccccc21,24.9%
8,C=C[C@@H]1C[C@H](O)Cc2cc(F)ccc2N1,88.7%
9,COc1ccc(Cl)c(Nc2nc3ccccc3nc2NS(=O)(=O)c2cccc(NC(=O)C(C)(C)N)c2)c1,21.5%
10,CS(=O)(=O)Nc1cc(-c2ccc3ncc(C#N)c(N[C@H](CO)c4ccccc4)c3c2)cnc1Cl,14.5%
11,Clc1nc(-c2cccnc2)nc2sc3c(c12)CCCCCC3,95.1%
12,O=C(Cc1ccc(OCc2ccccc2)cc1)NCc1ccc2c(c1)OCO2,81.5%
13,Fc1ccc2[nH]cc(-c3nc(-c4c[nH]c5c(Cl)nccc45)cs3)c2c1,9.87% (active)
14,Cc1cc(N2CCOCC2)nc(N2CCOCC2)n1,94.6%
15,CC(C)N1C(=O)S/C(=C2/SC(=O)N(C(C)C)C2=O)C1=O,94.5%
16,CCc1ccc(-c2nnc(COc3ccc(-c4nc5ccc(C)cc5[nH]4)cc3OC)o2)cc1,63.1%
17,CO[C@H]1/C=C/O[C@@]2(C)Oc3c(C)c(O)c4c(O)c(c(/C=N/N5CCN(C)CC5)c(O)c4c3C2=O)NC(=O)/C(C)=C\C=C\C(C)[C@H](O)[C@@H](C)[C@@H](O)[C@@H](C)[C@@H](OC(C)=O)[C@@H]1C (stereo partly specified),92.2%
18,COc1cccc(CNc2c3ccccc3nc3ccccc23)c1OC,1.08% (active)

row,SMILES,growth
1,COc1cccc(Nc2ncnc3cc(NC(=O)CCl)ccc23)c1,-56% (active)
2,CCOC(=O)c1ccccc1NC1=C(Cl)C(=O)c2nc(C)ccc2C1=O,97.3%
3,COc1ccc(-c2nc(Nc3nc4ccccc4[nH]3)nc(N)c2C#N)cc1,121%
4,Cc1ccccc1-c1cc(Cc2ccccc2O)c(=O)[nH]n1,170%
5,CC/C=C(\C)C(CCC)(CN=O)C(=O)OCC (stereo unspecified),113%
6,COc1cccc(-c2nn(-c3ccccc3)cc2-c2ccnc(NCCNS(=O)(=O)c3ccc(C(F)(F)F)cc3)c2)c1,9.78% (active)
7,CC(=O)CCSc1ccc(OC(C)=O)cc1,101%
8,CC1(C)CC(=O)C(c2c(-c3ccccc3)[nH]c3[nH]c(=S)[nH]c(=O)c23)=C(O)C1,109%
9,COc1ccc(-c2cc(-c3ccc(N(C)C)cc3)nc(NC(=O)c3ccncc3)n2)cc1,75.5%
10,CC1=C(C(=O)/C=C/c2c[nH]c3ccccc23)C(c2ccccc2)NC(=S)N1 (stereo unspecified),102%
11,C=C(C)[C@@H]1CC[C@]2(C(=O)NCCCCCN(CCC#N)CCC#N)CC[C@]3(C)[C@H](CC[C@@H]4[C@@]5(C)CCC(=O)C(C)(C)[C@@H]5CC[C@]43C)[C@@H]12,103%
12,Cc1ccc(NCCN(C)CC(C)O)c2c(=O)c3ccccc3sc12 (stereo unspecified),13.5%
13,COC(=O)[C@]12CC[C@@H](C)[C@H](C)[C@@H]1C1=CC[C@@H]3[C@@]4(C)C(C=O)=C[C@@](C)(COC(C)=O)[C@@H]4C(=O)C[C@@]3(C)[C@]1(C)CC2,33.6%
14,CCCCNC(=O)Oc1ccc(/C(=C(/C)Cc2ccc(OC)cc2)c2ccc(OCCN3CCCCC3)cc2)cc1,60.1%
15,CN1[C@@H]2CC[C@H]1/C(=C\c1ccccc1)C(=O)/C2=C/c1ccccc1,16.2%
16,N#Cc1c2c(nc3n[nH]c(N)c13)CCCC2,93.6%
17,Clc1ccc(-c2cnc3nonc3n2)s1,49.6%
18,Cc1ccc2nc3nc4ccc[nH]c4cc3c2c1,-57.7% (active)
